A number with no mark means an inactive call. Records with an inconclusive call do not appear. A call without a number means that no potency is given here. Calls of active or inactive are those of the source. Unless noted, calls come from the whole dose curve; as a rule, active = well fitted curve in the direction sought with a large enough effect in the repeat runs; inconclusive = weak or mixed curves; inactive = no such curve, though single readings can be large; an effect the other way counts as inactive or inconclusive.
How the values were obtained:
[1] = qHTS assay to identify small molecule antagonists of the TGF-beta/Smad signaling pathway - cell viability counter screen (AID 1346824); note: nearly all actives have a fitted effect of over 50% in size
Summary of the method: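 SBE-bla HEK 293T cells, incubated overnight, then compound plus 0.25 ng/mL TGF-beta1 (stock added) for 5 hr at 37 C. Viability was read in the same wells by CellTiter-Glo luminescence after 30 min at room temperature.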

[2] = qHTS assay to identify small molecule agonists of the TGF-beta/Smad signaling pathway - cell viability counter screen (AID 1346829); note: top concentration of the series differs between compounds; nearly all actives have a fitted effect of over 45% in size
Summary of the method: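 Tox21 qHTS format: SBE-bla HEK 293T cells treated with DMSO-dissolved compounds for 5 hr; CellTiter-Glo luminescence after 30 min at room temperature.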

[3] = molecular target: Thyrotropin-releasing hormone receptor (Homo sapiens) (UniProt P34981); assay: qHTS assay to identify small molecule agonists of the thyrotropin-releasing hormone receptor (TRHR) signaling pathway (AID 1346891; calls by dose curve; note: series mostly up to about 58 µM)
Thyrotropin-releasing hormone receptor (Homo sapiens), sequence (P34981 whole entry, looked up): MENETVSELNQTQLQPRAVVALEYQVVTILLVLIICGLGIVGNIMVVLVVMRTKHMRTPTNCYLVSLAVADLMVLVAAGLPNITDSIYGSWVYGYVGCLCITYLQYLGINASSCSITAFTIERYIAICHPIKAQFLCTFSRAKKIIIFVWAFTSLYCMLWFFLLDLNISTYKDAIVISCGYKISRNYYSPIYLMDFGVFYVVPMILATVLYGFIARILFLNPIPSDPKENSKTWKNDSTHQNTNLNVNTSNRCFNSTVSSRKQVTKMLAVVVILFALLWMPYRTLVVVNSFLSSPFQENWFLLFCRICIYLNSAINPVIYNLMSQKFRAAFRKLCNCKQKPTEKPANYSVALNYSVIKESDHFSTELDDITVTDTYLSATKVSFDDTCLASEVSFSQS
Summary of the method: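 TRHR-expressing HEK293 cells were plated 18 h at 37 °C/5% CO2, loaded with calcium dye 2 h at 37 °C, then given compound in DMSO; fluorescence was read kinetically for 3 min at 1 s intervals.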

[4] = Human pregnane X receptor (PXR) small molecule agonists, qHTS cell viability counter screen (AID 1346977); note: nearly all actives have a fitted effect of over 50% in size
Summary of the method: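 PXR-Luc HepG2 cells in medium with 5% charcoal-stripped FBS were pre-incubated 5hr, then exposed to compounds for 24hr at 37C. Viability was read in the same wells by CellTiter-Fluor fluorescence, reagent added after 23hr with a 1hr incubation.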

[5] = Caspase-3/7 induction in HepG2 cells by small molecules, qHTS assay (AID 1346978); note: nearly all actives have a fitted effect of over 15% in size
Summary of the method: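 Wild-type HepG2 cells, 2,000/well, settled 5 hr at 37 C and 5% CO2, then compound-treated for 17 hr; caspase-3/7 activity read by luminescent Caspase-Glo 3/7 after 30 min at room temperature.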

[6] = Caspase-3/7 induction in CHO-K1 cells by small molecules, qHTS cell viability counter screen (AID 1346979); note: nearly all actives have a fitted effect of over 35% in size
Summary of the method: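 Wild-type CHO-K1 cells were seeded at 1,500 per well, rested 5hr at 37 C, then exposed to compounds in DMSO. After 16hr, CellTiter-Fluor reagent was added and fluorescence read 1hr later as the viability measure.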

[7] = Caspase-3/7 induction in CHO-K1 cells by small molecules, qHTS assay (AID 1346980); note: nearly all actives have a fitted effect of over 15% in size
Summary of the method: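 Wild-type CHO-K1 cells exposed to compounds for 17hr at 37 C, 5% CO2. Caspase-3/7 activity then measured by Caspase-Glo 3/7 luminescence after 30min at room temperature.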

[8] = Caspase-3/7 induction in HepG2 cells by small molecules, qHTS cell viability counter screen (AID 1346981); note: series mostly up to about 92 µM; nearly all actives have a fitted effect of over 30% in size
Summary of the method: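 Steps: seed 2,000 HepG2 cells per well; incubate 5 hr at 37 C; pin-add compounds in DMSO; incubate 16 hr; add CellTiter-Fluor; after 1 hr at 37 C and 5% CO2, read fluorescence.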

[9] = molecular target: Nuclear receptor subfamily 1 group I member 2 (Homo sapiens) (UniProt O75469); assay: Human pregnane X receptor (PXR) small molecule agonists, qHTS assay (AID 1346982); note: nearly all actives have a fitted effect of over 35% in size
Nuclear receptor subfamily 1 group I member 2 (Homo sapiens), sequence (O75469 whole entry, looked up): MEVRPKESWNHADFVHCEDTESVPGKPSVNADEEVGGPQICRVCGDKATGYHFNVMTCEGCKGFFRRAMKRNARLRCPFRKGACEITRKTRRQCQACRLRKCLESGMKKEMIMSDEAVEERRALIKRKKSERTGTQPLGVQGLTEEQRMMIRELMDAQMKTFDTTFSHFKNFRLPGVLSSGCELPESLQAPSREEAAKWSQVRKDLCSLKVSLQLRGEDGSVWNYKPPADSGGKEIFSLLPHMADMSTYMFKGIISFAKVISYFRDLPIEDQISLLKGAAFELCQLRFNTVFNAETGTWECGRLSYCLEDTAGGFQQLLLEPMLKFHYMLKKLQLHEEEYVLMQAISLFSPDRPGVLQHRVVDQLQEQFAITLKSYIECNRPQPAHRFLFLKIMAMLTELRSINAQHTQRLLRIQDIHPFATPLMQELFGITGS
Summary of the method: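 Agonist mode qHTS: PXR-Luc HepG2 cells plated 5 hr before DMSO-dissolved compounds were pinned in, cultured 24 hr at 37 C, 5% CO2; ONE-Glo luminescence readout.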

[10] = molecular target: Cytochrome P450 2C19 (Homo sapiens) (UniProt P33261); assay: Cytochrome P450 Family 2 Subfamily C Member 19 (CYP2C19) small molecule antagonists: luciferase reporter qHTS assay (AID 1671197); note: nearly all actives have a fitted effect of over 65% in size; note: potency is the fitted concentration of half-maximal effect
Cytochrome P450 2C19 (Homo sapiens), sequence (P33261 whole entry, looked up): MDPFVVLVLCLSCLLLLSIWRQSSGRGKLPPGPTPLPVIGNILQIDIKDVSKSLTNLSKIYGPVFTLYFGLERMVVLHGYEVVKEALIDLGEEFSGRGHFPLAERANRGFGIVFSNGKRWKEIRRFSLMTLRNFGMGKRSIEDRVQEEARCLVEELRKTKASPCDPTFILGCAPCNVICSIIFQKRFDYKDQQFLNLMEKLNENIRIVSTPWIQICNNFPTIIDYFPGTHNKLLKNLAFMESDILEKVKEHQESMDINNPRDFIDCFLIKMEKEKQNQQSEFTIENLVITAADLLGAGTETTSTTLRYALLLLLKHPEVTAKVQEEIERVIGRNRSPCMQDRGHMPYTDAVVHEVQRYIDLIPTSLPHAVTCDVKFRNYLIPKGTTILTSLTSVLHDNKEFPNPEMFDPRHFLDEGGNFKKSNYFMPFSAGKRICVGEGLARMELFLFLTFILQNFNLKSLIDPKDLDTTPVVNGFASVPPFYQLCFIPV
Summary of the method: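 Relative luminescence units recorded 20 min after the detection reagent stopped a 1 h, 37C CYP2C19 reaction on proluciferin substrate, which was started by NADPH regeneration following 10 min room-temperature compound preincubation; ketoconazole positive control.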

[11] = molecular target: Cytochrome P450 2C9 (Homo sapiens) (UniProt P11712); assay: Cytochrome P450 Family 2 Subfamily C Member 9 (CYP2C9) small molecule antagonists: luciferase reporter qHTS assay (AID 1671198); note: nearly all actives have a fitted effect of over 50% in size; note: potency is the fitted concentration of half-maximal effect
Cytochrome P450 2C9 (Homo sapiens), sequence (P11712 whole entry, looked up): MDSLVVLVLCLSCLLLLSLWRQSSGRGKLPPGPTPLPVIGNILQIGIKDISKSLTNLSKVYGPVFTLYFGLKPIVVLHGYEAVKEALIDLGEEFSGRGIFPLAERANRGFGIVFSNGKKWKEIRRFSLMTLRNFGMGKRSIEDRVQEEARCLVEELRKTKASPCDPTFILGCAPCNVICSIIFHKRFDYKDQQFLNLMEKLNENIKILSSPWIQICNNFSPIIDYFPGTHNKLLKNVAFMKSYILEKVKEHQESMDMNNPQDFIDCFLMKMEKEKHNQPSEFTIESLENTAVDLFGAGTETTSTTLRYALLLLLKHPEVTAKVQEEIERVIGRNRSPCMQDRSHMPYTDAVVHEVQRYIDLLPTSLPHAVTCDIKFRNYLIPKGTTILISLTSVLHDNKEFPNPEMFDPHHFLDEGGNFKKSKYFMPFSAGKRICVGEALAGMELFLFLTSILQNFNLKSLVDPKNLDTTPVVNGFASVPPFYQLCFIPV
Summary of the method: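 P450-Glo proluciferin substrate with CYP2C9 enzyme; 10 min RT preincubation, then NADPH regeneration 1 h at 37C; luciferin detection reagent 20 min RT, luminescence in relative luminescence units.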

[12] = molecular target: Cytochrome P450 1A2 (Homo sapiens) (UniProt P05177); assay: Cytochrome P450 Family 1 Subfamily A Member 2 (CYP1A2) small molecule antagonists: luciferase reporter qHTS assay (AID 1671199); note: nearly all actives have a fitted effect of over 50% in size; note: potency is the fitted concentration of half-maximal effect
Cytochrome P450 1A2 (Homo sapiens), sequence (P05177 whole entry, looked up): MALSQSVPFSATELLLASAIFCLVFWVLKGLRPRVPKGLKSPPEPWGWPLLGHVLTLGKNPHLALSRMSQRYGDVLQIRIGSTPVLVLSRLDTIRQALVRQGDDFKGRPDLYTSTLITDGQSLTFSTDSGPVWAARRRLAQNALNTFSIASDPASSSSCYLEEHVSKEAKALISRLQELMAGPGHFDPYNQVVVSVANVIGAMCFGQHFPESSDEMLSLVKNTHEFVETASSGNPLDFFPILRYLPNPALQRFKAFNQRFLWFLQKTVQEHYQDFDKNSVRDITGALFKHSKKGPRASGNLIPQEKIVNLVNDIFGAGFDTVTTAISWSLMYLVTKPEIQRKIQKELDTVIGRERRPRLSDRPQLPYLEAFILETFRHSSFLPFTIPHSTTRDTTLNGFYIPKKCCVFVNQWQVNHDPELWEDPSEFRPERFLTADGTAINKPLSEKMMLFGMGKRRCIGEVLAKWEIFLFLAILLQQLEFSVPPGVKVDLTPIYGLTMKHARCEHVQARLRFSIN
Summary of the method: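 Inhibition of CYP1A2 conversion of proluciferin to luciferin, detected by luminescence. Reaction run 1 h at room temperature with NADPH regeneration after brief compound preincubation.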

[13] = molecular target: Voltage-gated inwardly rectifying potassium channel KCNH2 (Homo sapiens) (UniProt Q12809); assay: Human Ether-a-go-go-Related Gene (hERG) channel small molecule antagonists: fluorescence cell-based qHTS assay (AID 1671200)
Voltage-gated inwardly rectifying potassium channel KCNH2 (Homo sapiens), sequence (Q12809 whole entry, looked up): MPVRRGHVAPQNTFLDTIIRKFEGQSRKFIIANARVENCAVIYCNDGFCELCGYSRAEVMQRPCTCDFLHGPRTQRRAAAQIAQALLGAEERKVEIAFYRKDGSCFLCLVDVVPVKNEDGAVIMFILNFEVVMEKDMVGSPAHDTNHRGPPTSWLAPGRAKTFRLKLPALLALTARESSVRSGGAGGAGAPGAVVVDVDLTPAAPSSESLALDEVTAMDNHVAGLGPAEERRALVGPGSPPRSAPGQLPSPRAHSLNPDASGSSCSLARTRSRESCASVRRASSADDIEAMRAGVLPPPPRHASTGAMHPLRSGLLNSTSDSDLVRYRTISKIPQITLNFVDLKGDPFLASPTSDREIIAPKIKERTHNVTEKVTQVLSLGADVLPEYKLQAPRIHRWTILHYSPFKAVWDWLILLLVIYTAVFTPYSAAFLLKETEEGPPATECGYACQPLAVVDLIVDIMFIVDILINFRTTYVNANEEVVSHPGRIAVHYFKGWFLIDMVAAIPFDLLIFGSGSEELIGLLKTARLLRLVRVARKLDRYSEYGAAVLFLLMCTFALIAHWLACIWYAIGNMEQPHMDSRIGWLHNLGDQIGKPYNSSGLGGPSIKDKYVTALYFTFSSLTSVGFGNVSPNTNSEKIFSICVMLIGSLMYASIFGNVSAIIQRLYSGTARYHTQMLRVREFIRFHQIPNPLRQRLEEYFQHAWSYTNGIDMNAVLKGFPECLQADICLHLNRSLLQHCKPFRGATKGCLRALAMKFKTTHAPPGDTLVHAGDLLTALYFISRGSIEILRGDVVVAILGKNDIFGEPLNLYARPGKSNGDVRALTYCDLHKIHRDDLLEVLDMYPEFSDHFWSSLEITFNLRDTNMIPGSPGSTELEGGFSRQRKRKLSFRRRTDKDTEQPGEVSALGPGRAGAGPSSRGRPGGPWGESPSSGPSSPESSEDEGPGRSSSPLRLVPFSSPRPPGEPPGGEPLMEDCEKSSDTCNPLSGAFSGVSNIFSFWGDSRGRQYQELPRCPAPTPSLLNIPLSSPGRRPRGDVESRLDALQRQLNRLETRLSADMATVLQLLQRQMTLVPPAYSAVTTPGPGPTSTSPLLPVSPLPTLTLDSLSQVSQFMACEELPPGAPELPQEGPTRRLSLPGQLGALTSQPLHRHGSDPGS
Summary of the method: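 U2OS cells expressing the channel were plated at 1000 cells/well, incubated overnight at 37 C, then loaded with FluxOR II thallium-sensitive dye for 1 h at room temperature in the dark, with a further 10 min at room temperature before stimulation.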

[14] = molecular target: Cytochrome P450 3A4 (Homo sapiens) (UniProt P08684); assay: Cytochrome P450 Family 3 Subfamily A Member 4 (CYP3A4) small molecule antagonists: luciferase reporter qHTS assay (AID 1671201); note: nearly all actives have a fitted effect of over 50% in size; note: potency is the fitted concentration of half-maximal effect
Cytochrome P450 3A4 (Homo sapiens), sequence (P08684 whole entry, looked up): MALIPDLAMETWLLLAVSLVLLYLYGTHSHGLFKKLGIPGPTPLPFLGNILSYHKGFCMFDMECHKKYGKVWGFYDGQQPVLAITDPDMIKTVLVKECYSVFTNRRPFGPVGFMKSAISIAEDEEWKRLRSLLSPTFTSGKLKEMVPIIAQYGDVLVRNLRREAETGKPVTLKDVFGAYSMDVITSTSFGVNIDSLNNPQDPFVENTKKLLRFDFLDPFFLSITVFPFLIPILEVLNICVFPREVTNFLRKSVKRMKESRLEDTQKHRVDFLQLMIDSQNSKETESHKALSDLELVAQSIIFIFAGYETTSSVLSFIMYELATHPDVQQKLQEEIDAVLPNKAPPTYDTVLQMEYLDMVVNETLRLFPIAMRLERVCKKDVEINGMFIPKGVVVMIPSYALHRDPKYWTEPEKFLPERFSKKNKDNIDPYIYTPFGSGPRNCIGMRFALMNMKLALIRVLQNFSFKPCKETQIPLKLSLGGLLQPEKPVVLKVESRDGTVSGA
Summary of the method: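 P450-Glo CYP3A4 system with proluciferin substrate; compounds preincubated 10 min RT with enzyme-substrate mix, then NADPH regeneration added for 1 h RT. Detection reagent 20 min, luminescence read as relative luminescence units.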

[15] = molecular target: Thyrotropin-releasing hormone receptor (Homo sapiens) (UniProt P34981); assay: qHTS assay to identify small molecule antagonists of the thyrotropin-releasing hormone receptor (TRHR) signaling pathway (AID 1346877; active = well fitted inhibition curve with a large enough effect in the repeat runs, not every such curve was filed as active; note: series mostly up to about 51 µM)
Summary of the method: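 Cells (TRHR-HEK293) are plated and kept 18 h at 37 °C/5% CO2. A calcium-sensitive dye is added for 2 h, compound follows for 5 min at room temperature, and TRH is then given at 1 nM final.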

[16] = molecular target: Cytochrome P450 2D6 (Homo sapiens) (UniProt P10635); assay: Cytochrome P450 Family 2 Subfamily D Member 6 (CYP2D6) small molecule antagonists: luciferase reporter qHTS assay (AID 1671196); note: nearly all actives have a fitted effect of over 50% in size; note: potency is the fitted concentration of half-maximal effect
Cytochrome P450 2D6 (Homo sapiens), sequence (P10635 whole entry, looked up): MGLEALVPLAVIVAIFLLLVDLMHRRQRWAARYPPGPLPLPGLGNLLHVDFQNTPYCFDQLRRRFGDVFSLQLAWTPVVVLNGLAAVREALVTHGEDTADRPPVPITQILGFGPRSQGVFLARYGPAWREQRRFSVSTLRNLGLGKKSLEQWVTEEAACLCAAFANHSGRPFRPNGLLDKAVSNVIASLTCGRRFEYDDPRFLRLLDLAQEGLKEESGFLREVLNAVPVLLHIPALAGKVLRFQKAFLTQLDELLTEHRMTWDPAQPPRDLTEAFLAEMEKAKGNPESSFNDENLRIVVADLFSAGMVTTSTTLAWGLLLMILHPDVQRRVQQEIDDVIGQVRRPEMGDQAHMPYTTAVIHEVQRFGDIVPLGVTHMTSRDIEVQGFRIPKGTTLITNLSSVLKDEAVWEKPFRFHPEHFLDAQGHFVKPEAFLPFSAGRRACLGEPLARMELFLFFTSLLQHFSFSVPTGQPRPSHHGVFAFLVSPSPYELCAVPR
Summary of the method: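 P450-Glo format: CYP2D6 converts a proluciferin substrate to luciferin in an NADPH-driven reaction lasting 1 h at room temperature. Light output, proportional to CYP2D6 activity, reflects interference by test chemicals.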

[17] = molecular target: Nuclear receptor subfamily 1 group I member 2 (Homo sapiens) (UniProt O75469); assay: CYP3A4 induction through human pregnane X receptor (PXR) by small molecules, qHTS assay (AID 1346984); note: nearly all actives have a fitted effect of over 40% in size
Summary of the method: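 Steps: seed DPX-2 cells, 5 hr at 37C; pin-transfer compounds; 24 hr at 37C; add Luciferin-IPA (3uM final), 3 hr at 37C; add One-Glo, 30 min RT; read luminescence.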

[18] = molecular target: Nuclear receptor subfamily 1 group I member 2 (Homo sapiens) (UniProt O75469); assay: Human pregnane X receptor (PXR) activation by small molecules, qHTS assay (AID 1346985); note: nearly all actives have a fitted effect of over 40% in size
Summary of the method: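 DPX-2 cells (HepG2 co-transfected with a PXR response element and a CYP3A4-promoter luciferase construct) were seeded at 2,000 per well, rested 5 hr at 37C, then exposed to DMSO-dissolved compounds for 24 hr. Activation was read as luciferase luminescence.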

[19] = qHTS assay to identify small molecule agonists of the TGF-beta/Smad signaling pathway (AID 1346859; active = well fitted activation curve with a large enough effect in the signal ratio in the repeat runs, not every such curve was filed as active; the % refers to the signal ratio; note: series mostly up to about 77 µM)
Summary of the method: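 HEK 293T cells stably carrying a beta-lactamase reporter driven by the Smad binding element were seeded overnight, exposed to DMSO-dissolved compounds for 5 hr at 37 C, 5% CO2, then loaded with FRET substrate for 2 hr at room temperature.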

SMILES | outcome [1] | outcome [2] | outcome [3] | outcome [4] | outcome [5] | Potency [6] | outcome [7] | outcome [8] | Potency [9] | Potency [10] | Potency [11] | Potency [12] | Potency [13] | Potency [14] | outcome [15] | Potency [16] | Potency [17] | Potency [18] | outcome [19]
CC(=O)OC1CCCCC1C(C)(C)C (stereo not given) | inactive | inactive | inactive | inactive | inactive | inactive | inactive | inactive | inactive | inactive | inactive | inactive | inactive | inactive |  |  |  |  | 
CCCCSCCCC | inactive | inactive |  | inactive | inactive | inactive | inactive | inactive | inactive | 79.6 µM (active) | 63.3 µM (active) |  | inactive | inactive | inactive | inactive |  |  | 
COc1c2occc2c(OC)c2c(=O)cc(C)oc12 | inactive | inactive |  | inactive |  | inactive | inactive | inactive |  | 3.47 µM (active) | 12.3 µM (active) | 0.144 µM (active) | inactive |  |  | 12.3 µM (active) |  |  | 
COC(=O)/C=C\C(=O)O | inactive | inactive | inactive | inactive | inactive | inactive | inactive |  | inactive | inactive | inactive | inactive | inactive | inactive | inactive | inactive |  |  | 
CC(=O)CCC1=C(C)CCCC1(C)C | inactive | inactive | inactive | inactive | inactive | inactive | inactive |  | inactive | 35.6 µM (active) | 31.7 µM (active) | 39.9 µM (active) | inactive | 10 µM (active) | inactive | inactive |  |  | 
c1ccc2c(CC3=NCCN3)cccc2c1 | inactive | inactive |  | inactive | inactive | inactive | inactive | inactive | inactive | inactive | inactive | inactive | inactive | inactive |  | 9.77 µM (active) | inactive | inactive | 
CN(C)C(C)(C)CO |  | inactive |  | inactive | inactive | inactive | inactive | inactive | inactive | inactive | inactive | inactive | inactive |  | inactive | inactive |  |  | inactive
CCC(=O)CC | inactive | inactive | inactive | inactive | inactive | inactive | inactive | inactive | inactive | inactive | inactive |  | inactive | inactive |  | inactive |  |  | 
Cc1c(N)cccc1Cl | inactive | inactive | inactive | inactive |  | inactive | inactive | inactive | inactive | inactive |  | 11.3 µM (active) | inactive | inactive |  |  |  |  | 
CCCc1ccc(O)cc1 | inactive | inactive |  | inactive | inactive | inactive | inactive | inactive | inactive |  |  |  | inactive |  | inactive |  |  |  | 
CC(C)C[C@@H]1[C@H](c2ccccc2)OC(=O)N1CCCN1CCCCCC1 | inactive | inactive | inactive |  | inactive | inactive | inactive | inactive |  | 2.75 µM (active) |  | inactive | inactive |  | inactive | 0.436 µM (active) |  |  | 
CC(C)c1ccc(C=O)cc1 | inactive | inactive | inactive | inactive | inactive | inactive | inactive |  | inactive | inactive | inactive | inactive |  | inactive | inactive | inactive |  |  | 
CC(S)C(C)S (stereo not given) |  | inactive | inactive | inactive | inactive | inactive | inactive | inactive | inactive | inactive | inactive |  | inactive | inactive | inactive | inactive |  |  | 

Reference: PubChem BioAssay (Tox21)
